A selection: hits, their analogues and other compounds. The true share with any hit is near 0.59%.
DUSP3 inh – VHR1 phosphatase inhibitors, primary screen, biochemical, absorbance, uHTS; inhibition, % at 13.3 µM; 290,000 compounds, 0.52% hits; recombinant VHR phosphatase, pNPP absorbance; AID 1654, 2009; in the data active = inhibition above about 50%
Target sequence (P51452 whole entry, looked up): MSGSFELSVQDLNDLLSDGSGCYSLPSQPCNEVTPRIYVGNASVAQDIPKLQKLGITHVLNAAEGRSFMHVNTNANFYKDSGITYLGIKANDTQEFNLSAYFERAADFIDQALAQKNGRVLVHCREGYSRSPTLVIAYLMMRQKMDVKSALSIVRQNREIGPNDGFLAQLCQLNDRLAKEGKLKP
Mtb betalactam – beta-lactam sensitization of Mtb H37Rv, H37Rv; M. tuberculosis H37Rv growth with meropenem, percent inhibition; inhibition, % at 25 µM; 330,000 compounds, 0.27% hits; AID 434955, 2010; call rule not given here;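 note: growth measured after seven days incubation then overnight dye step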
Rv3671c protease – Rv3671c serine protease inhibitors, primary screen, biochemical, fluorescence polarization, M. tuberculosis H37Rv | AID 2606, 2010 | inhibition, % at 5.96 µM | 320,000 compounds, 0.048% hits; in the data active = inhibition above about 38%;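 note: extracellular domain of Rv3671c used as enzyme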
Target sequence (P9WHR9 whole entry, looked up, the tested form may be a part): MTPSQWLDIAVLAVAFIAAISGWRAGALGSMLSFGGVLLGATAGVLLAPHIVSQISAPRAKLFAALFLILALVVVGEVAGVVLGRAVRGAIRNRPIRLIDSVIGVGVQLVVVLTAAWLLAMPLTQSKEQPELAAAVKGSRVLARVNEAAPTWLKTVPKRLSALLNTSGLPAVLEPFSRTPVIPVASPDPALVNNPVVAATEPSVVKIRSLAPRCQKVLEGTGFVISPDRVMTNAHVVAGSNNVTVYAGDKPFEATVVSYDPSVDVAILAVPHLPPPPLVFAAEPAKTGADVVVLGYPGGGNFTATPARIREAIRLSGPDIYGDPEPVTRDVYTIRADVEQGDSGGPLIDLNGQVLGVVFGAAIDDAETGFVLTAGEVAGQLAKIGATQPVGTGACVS
Mtb hypoxia inh – PubChem AID 1159583 | M. tuberculosis hypoxia-regulated fluorescent reporter, fluorescence | fluorescence inhibition, % (test concentration not listed) | 300,000 compounds, 0.1% hits; in the data active = fluorescence inhibition mostly above about 23%, no sharp cut-off; inactive = mostly below about 17%
Mtb UGM inh – M. tuberculosis UGM enzyme inhibitors, primary screen, biochemical, fluorescence polarization, single point; purified UGM, fluorescence polarization probe displacement; inhibition, % at 10 µM; 320,000 compounds, 0.06% hits; in the data active = inhibition above about 10%, passing the limit was not always enough
A number is an active result; i = inactive; nt = not tested or not shown.

SMILES	DUSP3 inh	Mtb betalactam	Rv3671c protease	Mtb hypoxia inh	Mtb UGM inh
C/C(=N/OC(=O)c1ccccc1Br)c1ccc(C)cc1	52	i	i	nt	i
Cn1nc(C(F)(F)F)c2cc(C(=O)NC3CC3)sc21	i	i	i	i	i
Cc1ccc2[nH]cc(CCNC(=O)c3cccs3)c2c1	52	i	nt	i	i
COc1cccc(NC(=O)c2sc3nc4n(c(=O)c3c2C)CCC4)c1	i	i	i	i	i
COc1cc2[nH]c3c(Cl)ncnc3c2cc1OC	i	i	i	i	i
Cc1ccccc1N=C1NC(=O)/C(=C/c2cccn2-c2cccc(C(=O)O)c2)S1	56.3	nt	nt	i	nt
COc1ccc(S(=O)(=O)N2CCC(C(=O)NCCC(=O)Nc3ccc(Cl)cc3)CC2)cc1	56.7	i	i	i	i
CCC(C)n1c(NC(=O)c2ccccc2)c(C#N)c2nc3ccccc3nc21 (stereo unspecified)	58	i	i	nt	i
Cc1c(C(=O)NCCO)sc2nc3n(c(=O)c12)CCC3	i	i	i	i	i
O=C(CNC(=O)C(c1ccccc1)c1ccccc1)NN=Cc1cccnc1	nt	nt	nt	i	nt
COc1ccc(CCNC(=O)C2CCC(=O)N2Cc2ccccc2Cl)cc1OC (stereo unspecified)	i	i	i	i	i
O=C(Nc1ccc(-n2cnnn2)cc1)C1CCCCC1	51.6	i	i	i	i
O=C1c2ccccc2C(=O)N1CCSc1nncs1	i	i	i	i	i
CCCCC(=O)Nc1c(-c2cccc(OC)c2)c(=O)c2ccccc2n1C	58	i	nt	i	i
c1ccc(-c2nc3ccccc3c3nc4ccccc4n23)cc1	51	i	i	i	i
CCCc1cc(=O)oc2c(C)c(OCC(=O)NC3CC(C)(C)NC(C)(C)C3)ccc12	50	i	i	i	i
O=C(COC(=O)c1cccnc1)Nc1ccc(F)cc1	i	i	i	i	i
Cc1cc(C(=O)Nc2ccc(Br)cc2F)n(-c2ccccc2)n1	58	nt	i	i	i
COc1cc(/C=C(\C#N)c2nc(-c3cc4ccccc4oc3=O)cs2)ccc1O	i	i	i	i	i
CCOC(=O)c1c(NC(=O)C2COc3ccccc3O2)sc2c1CCN(Cc1ccccc1)C2 (stereo unspecified)	i	i	i	i	i
Cc1sc(-c2ccccn2)nc1OC(=O)c1ccc(Cl)cc1	i	i	i	i	i
Nc1nnc(-c2cc3c(ccc4ccccc43)oc2=O)s1	53.7	nt	nt	i	nt
CC1CCN(Cc2c(C(=O)NN=Cc3ccc(C(F)(F)F)cc3)nnn2-c2nonc2N)CC1	nt	nt	nt	i	nt
CCn1ncc(CN2CCC(Oc3ccc(C(=O)N4CCCC4)cc3)CC2)c1C	i	i	i	i	i
O=C(OCCCOC(=O)c1ccc([N+](=O)[O-])o1)c1ccc([N+](=O)[O-])o1	nt	i	i	71	i
SMILES	DUSP3 inh	Mtb betalactam	Rv3671c protease	Mtb hypoxia inh	Mtb UGM inh
CC1=NN(c2ccccc2)C(=O)/C1=C/C=C/C=C/N(C)C	i	i	i	63	i
O=C(NCc1cccnc1)/C(=C/c1ccc(Cl)cc1)NC(=O)c1ccccc1	i	i	i	i	i
O=[N+]([O-])c1cccc(/C=N/N=C\c2ccccc2)c1	60	i	nt	nt	i
CC(C)Oc1cccc(C(=O)NC(=S)Nc2ccc(N3CCN(C)CC3)cc2)c1	i	i	i	i	i
O=S(=O)(NCc1ccccn1)C(F)(F)F	i	i	i	i	i
COCCNC(=O)C(C)Oc1ccc(Cl)cc1Cl (stereo unspecified)	i	i	i	i	i
CSc1ccc(CN(C)CC(=O)Nc2ccc(C)cc2Br)cc1	i	i	i	i	i
Oc1c(Cl)cc(Cl)cc1C=Nc1ccc(N2CCOCC2)cc1	60	i	i	i	i
CCCC(C=Cc1ccc(OC(C)=O)cc1)=C1c2ccccc2C(=O)N1c1ccccc1	nt	nt	nt	i	nt
COc1ccc(-n2c(C)ccc2-c2ccccc2)cn1	i	i	i	nt	58
Cc1sc2nc[nH]c(=O)c2c1-c1ccc(F)cc1	i	i	i	i	i
O=C(N/N=C/c1ccc(F)cc1)c1sccc1OCc1ccc(F)cc1	i	i	i	nt	i
CCc1cc(C(=O)c2ccc(C)cc2)c(NC(=O)CCl)s1	i	i	i	i	61
CC(=O)c1cccc(OCc2cc(C(=O)N(C)Cc3cnccn3)no2)c1	50	i	i	i	i
Cc1ccc2[nH]cc(CCNC(=O)c3ccco3)c2c1	i	i	i	i	i
O=C(NCCc1cccc(F)c1)C1CCC(=O)N(CCCc2ccccc2)C1 (stereo unspecified)	i	i	i	i	i
CCC1OC(=O)C(C)C(OC2C[C@@](C)(OC)C(O)C(C)O2)C(C)C(O[C@@H]2OC(C)CC(N(C)C)C2O)[C@](C)(O)CC(C)C(=NOCOCCOC)C(C)C(O)[C@]1(C)O (stereo partly specified)	nt	i	i	nt	i
C=CCOc1ccc(/C=N/NC(=O)CC(=O)NC2CCCCC2)cc1	i	i	i	nt	i
COc1ccc(/C=C(\NC(=O)c2cccs2)C(=O)Nc2ccccc2C)cc1OC	i	i	i	i	i
CCCn1c(SCC(=O)Nc2cccc(S(=O)(=O)NC3=NCCCCC3)c2)nc2ccccc2c1=O	i	i	i	i	i
CN(C)C1C(=O)C(C(N)=O)=C(O)C2(O)C(=O)C3=C(O)c4c(O)cccc4C(C)(O)C3C(O)C12 (stereo unspecified)	i	i	i	nt	i
O=C(c1ccc(Cl)cc1Cl)N1CCC(c2nc3c(nnn3Cc3ccco3)c(=O)[nH]2)CC1	i	i	i	i	i
Cc1ccc(CNC(=O)CCSCc2ccccc2C)cc1	i	i	i	i	i
Cc1ccc(-n2c(SCC(=O)Nc3cccc(S(=O)(=O)NC4=NCCCCC4)c3)nc3ccccc3c2=O)cc1C	59.9	i	i	i	i
Cc1c(C(=O)N(CCO)Cc2ccccc2)oc2c(F)cccc12	56	i	i	i	i
SMILES	DUSP3 inh	Mtb betalactam	Rv3671c protease	Mtb hypoxia inh	Mtb UGM inh
CC(=O)Nc1ccc(NC(=S)NC(=O)C2CCCC2)cc1	60	i	i	i	i
O=C(c1ccc(Br)o1)N1CCN(C23CC4CC(CC(C4)C2)C3)CC1	56	i	i	i	i
COc1ccc(C2=Nn3c(nnc3-c3cccnc3)SC2)cc1	i	nt	nt	i	nt
CCOc1ccccc1CN1CCNC(=O)C1CC(=O)NCCCn1cccn1 (stereo unspecified)	51	i	i	i	i
CO/N=C/c1ccc(Oc2ccc(C)cc2)c([N+](=O)[O-])c1	i	i	i	nt	i
Cc1ccc(S(=O)(=O)NCCOCCNS(=O)(=O)c2ccc(C)cc2)cc1	i	i	i	i	i

Screens from PubChem BioAssay.
